KKLEB tox: reduces viability of KKLEB cystic fibrosis airway cells | KKLEB CF airway cells viability, ATPlite luminescence, overnight; hits give low values; cells stimulated with P. aeruginosa culture filtrate | 360,000 compounds, 0.36% hits | activity change (cytotoxicity), % at 5 µM;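 active = corrected activity change at or below -50% at 5 µM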
Peg3 promoter: reduces Peg3 promoter-driven luciferase expression in HeLa; HeLa PEG-Prom luciferase reporter, luminescence, overnight; 360,000 compounds, 1.7% hits; inhibition, % at 20 µM;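 active = inhibition of at least 50% at 20 µM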
Shn3 3UTR inh: reduces Shn3 3'UTR luciferase signal in osteoblasts | 360,000 compounds, 0.52% hits | Clone20 osteoblast Shn3 3'UTR firefly luciferase, 24 h | inhibition, % at 12.5 µM | AID 588674;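 active = mean inhibition of at least 75% with every replicate also reaching 75%; inconclusive = mean inhibition at least 75% but some replicate below; inactive = mean inhibition below 75%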
CF NFkB inh: blocks PAF-induced NF-kB reporter in cystic fibrosis cells; 360,000 compounds, 0.86% hits; AID 588850; KKLEB NF-kB-GFP reporter, GFP fluorescence overnight; inhibition, % at 5 µM;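 active = at least 50% inhibition at 5 µM, scaled per plate between neutral and stimulator controls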;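 also: PAF is a Pseudomonas aeruginosa culture filtrate used as stimulus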
MITF TRPM1 inh: MITF TRPM1 promoter inhibition in SK-MEL-5 cells. inhibition, % at 12.5 µM. 330,000 compounds, 0.83% hits. SK-MEL-5 TRPM1 promoter luciferase, 24 h;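 active = mean inhibition across replicates of 60% or more, whatever share of single replicates reaches that level; inconclusive = some that reach 60%, reason not given; inactive = mean inhibition across replicates below 60%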
EBV LMP1 NFkB: Epstein-Barr LMP1 NF-kappaB reporter inhibition; 350,000 compounds, 0.69% hits; LMP1-induced NF-kappaB luciferase reporter cells, luminescence; inhibition, % at 12.5 µM; in the data active = inhibition above about 41%; inconclusive = no clear call, values can overlap the other calls
Large screens that a line does not name were inactive; ! = not confirmed by another sample. This is a sample that favours compounds with a hit; in the whole collection about 2.9% have one here.

COc1ccc(-c2noc(CCCCC(=O)N3CCN(c4cc(C)ccc4C)CC3)n2)cc1	Shn3 3UTR inh 92
CCCCN(C(=O)c1ccc(N2C(=O)c3ccccc3C2=O)cc1)c1c(N)n(CC(C)C)c(=O)[nH]c1=O	none
COc1ccc(-c2n[nH]c(C)c2-c2cscn2)c(O)c1	none
COc1cc(CCNC2=CC(=O)c3ncccc3C2=O)ccc1O	CF NFkB inh 77.9, MITF TRPM1 inh 113.4
CC1NC(=S)N(Cc2ccccc2)C1=O (centres undefined)	none
CC(CN1CCN(CCOCCO)CC1)CN1c2ccccc2Sc2ccc(Cl)cc21 (centres undefined)	Peg3 promoter 100.6 (no result: MITF TRPM1 inh)
CC(=O)/C(=C/c1ccccc1)C(=O)Nc1ccccc1C	Peg3 promoter 73
NS(=O)(=O)c1ccc(Sc2ccccn2)c([N+](=O)[O-])c1	none
COc1ccc(C(=O)/C=C/C(=O)N(Cc2ccccc2)C(C(=O)NC2CCCCC2)c2ccncc2)c(O)c1 (centres undefined)	none
COc1cc(SC#N)ccc1N=Cc1c(C)[nH]n(-c2ccc(C)c(C)c2)c1=O	Peg3 promoter 100, Shn3 3UTR inh inconclusive, MITF TRPM1 inh 88
N#CC1C=Cc2ccccc2N1C(=O)c1ccccc1 (centres undefined)	none
Oc1cc(NCCN2CCOCC2)cc2cccnc12	MITF TRPM1 inh inconclusive
CN(C)c1ccnc2c[cH-]cc12.[Fe].c1ccc(-[c-]2[c-](-c3ccccc3)[c-](-c3ccccc3)[c-](-c3ccccc3)[c-]2-c2ccccc2)cc1 (centres undefined)	Peg3 promoter 96
O=c1[nH]c(=O)n(Cc2ccc(Oc3ccccc3)cc2)cc1Br	none
O=C(O)c1ccc(N=NNc2cccc([N+](=O)[O-])c2)cc1	none
CCOC(=O)c1c(NC(C)=O)sc2c1CCN(Cc1ccccc1)C2	none (no result: MITF TRPM1 inh)
CCCCNc1c(-c2cccc(-c3cc(C(C)=O)cs3)c2)nc2ccc(C)cn12	KKLEB tox -93, Peg3 promoter 62, CF NFkB inh 83
COC(=O)Cn1ccnc1[N+](=O)[O-]	none (no result: MITF TRPM1 inh)
O=C(Cc1ccccc1)N/N=C/c1cc(Br)cc(Cl)c1O	Peg3 promoter 53
COc1nc(Cl)cn(-c2ccc(C)cc2)c1=O	none
CC1(C)N=C(N)N=C(N)N1c1ccc(OCC(=O)N2CCOCC2)c(Cl)c1	none (no result: MITF TRPM1 inh)
CN(C)CCNC(=O)c1cccc(-c2cnc3c(NC=O)cc(-c4cccs4)cn23)c1	Peg3 promoter 53 (no result: MITF TRPM1 inh, EBV LMP1 NFkB)
CCCCCN(C(=O)CCC(=O)OCc1ccc(C(C)C)cc1)c1c(N)n(CCCC)c(=O)[nH]c1=O	KKLEB tox -54.4, CF NFkB inh 54.5
CC(NC1=CC(=O)c2cccnc2C1=O)C(O)c1ccccc1 (centres undefined)	CF NFkB inh 80, MITF TRPM1 inh 110
Cc1ccc(-n2c(Cl)c(Cl)nc(Cl)c2=O)cc1	KKLEB tox -94.0, Peg3 promoter 102.9, Shn3 3UTR inh 95.6, CF NFkB inh 88.1, MITF TRPM1 inh 94.9, EBV LMP1 NFkB 71.5
CCCC(=O)OCCNc1cc(Sc2nc3ccccc3[nH]2)c2nonc2c1[N+](=O)[O-]	KKLEB tox -66, Peg3 promoter 109, Shn3 3UTR inh 93, CF NFkB inh 92
O=c1ccn([C@@H]2O[C@H](CNCc3cccn3-c3nccs3)[C@@H](O)[C@H]2O)c(=O)[nH]1	none (no result: MITF TRPM1 inh, EBV LMP1 NFkB)
COc1ccc(S(=O)(=O)N2CCC(C(=O)N[C@@H](C)C(=O)NCc3ccccn3)CC2)cc1	none (no result: MITF TRPM1 inh)
Fc1ccc(SCCc2ccncc2)cc1	none
OCCNc1nc2ccccc2nc1NCCO	none
CCc1nc2c(OCc3ccc(Cl)cc3Cl)cccn2c1N(C)C(C)=O	none (no result: MITF TRPM1 inh, EBV LMP1 NFkB)
O=c1[nH]c2ccccc2nc1-c1ccccc1	none
CC(=O)NC(c1ccccc1)c1nc(-c2cccc(C#N)c2)cs1 (centres undefined)	none (no result: MITF TRPM1 inh, EBV LMP1 NFkB)
Cc1cc(SCC(=O)OC/C(O)=C(\C#N)c2nc3ccccc3[nH]2)c(C)cc1Br	Peg3 promoter 51
CNS(=O)(=O)c1cccc(C(=O)OCC(=O)c2ccc3c(c2)OCCO3)c1	EBV LMP1 NFkB 43
Cc1c(Cl)cccc1NC(=S)NNc1ncc(C(F)(F)F)cc1Cl	Peg3 promoter 53.7
O=C(COc1ccc(/C=N/NC(=O)c2cc3ccccc3o2)cc1Br)Nc1ccccc1	KKLEB tox -51, Peg3 promoter 99, CF NFkB inh 51, MITF TRPM1 inh 93
CC(C)=CCc1c(O)cc(O)c2c(=O)c(O[C@@H]3O[C@@H](C)[C@H](O)[C@@H](O)[C@H]3O)c(-c3ccc(O)cc3)oc12	CF NFkB inh 68
CC1(C(=O)NS(=O)(=O)C2CC2)CCCN(C(=O)c2ccc(C(F)(F)F)cc2)C1 (centres undefined)	none (no result: MITF TRPM1 inh, EBV LMP1 NFkB)
C[C@@H]1C[C@H]2[C@@H]3CCC4=CC(=O)C=C[C@]4(C)[C@@]3(F)[C@@H](O)C[C@]2(C)[C@@]1(O)C(=O)COP(=O)(O)O	CF NFkB inh 67
COc1cc(C2CC(=O)c3c(ccc4ccccc34)N2)ccc1O (centres undefined)	none
COc1cc(C)ccc1S(=O)(=O)NC(=O)C1(C)CCN1C(=O)COc1ccc(Cl)cc1 (centres undefined)	none (no result: MITF TRPM1 inh, EBV LMP1 NFkB)
Cc1ccccc1C(=O)N1CCN(c2ccc(NC(=O)c3ccc4c(c3)OCCO4)cc2)CC1	Shn3 3UTR inh 86, MITF TRPM1 inh 70, EBV LMP1 NFkB 43
Nc1ncnc2oc(-c3ccco3)c(-c3ccco3)c12	CF NFkB inh 53
C[C@H](CO)N1C[C@H](C)[C@@H](CN(C)C)Oc2c(NS(=O)(=O)c3ccc(F)cc3)cccc2C1=O	none
O=C(CSc1nnc(Nc2ccccc2)s1)NC1CCS(=O)(=O)C1 (centres undefined)	Shn3 3UTR inh 90
O=C(COc1ccccc1[N+](=O)[O-])OCC(=O)c1ccc(Br)s1	none
Cc1c(Cl)cccc1NC(=O)CC(Cc1ccccc1)C(=O)O (centres undefined)	EBV LMP1 NFkB 44
O=C(C1CCCCC1)N1C[C@@H](O)[C@H](n2cc(C3CC3)nn2)C[C@@H]1c1ccccc1	none (no result: MITF TRPM1 inh)
COCCCn1c(C(=O)Nc2ccc3c(c2)OCO3)cc2c(=O)n3cccc(C)c3nc21	Peg3 promoter 60 (no result: MITF TRPM1 inh)
CCOC(=O)N1C2=NC(C(=O)OC)=C(C(=O)OC)[C@@H]3N(C)c4ccccc4[C@]23C[C@H]1C(=O)OC	none
CCN(CC)c1ccc2c(C)cc(=O)oc2c1	none
Cc1ccc(S(=O)(=O)/N=C2\C=C(NS(=O)(=O)c3ccccc3)C(=O)c3ccccc32)c(C)c1	CF NFkB inh 78
O=C(NCCC1=CCCCC1)c1cc(-c2ccccn2)nc2ccccc12	none
OCC1OC(n2cnc3c(NCc4ccco4)ncnc32)C(O)C1O (centres undefined)	Peg3 promoter 87, Shn3 3UTR inh inconclusive, MITF TRPM1 inh inconclusive
Cc1ccc(S(=O)(=O)/N=C2/C=C(Sc3ncn[nH]3)C(=O)c3ccccc32)cc1	KKLEB tox -58.5, Peg3 promoter 105.7, Shn3 3UTR inh 98.5, CF NFkB inh 99.6, MITF TRPM1 inh 91.3, EBV LMP1 NFkB 64.0
COc1ccc(C(O)c2nc(-c3cccc4cccnc34)cs2)cc1 (centres undefined)	none (no result: MITF TRPM1 inh, EBV LMP1 NFkB)
C=C1CCC[C@]2(C)C[C@H]3OC(=O)C(CNC(CC)CO)[C@H]3CC12 (some centres undefined)	none
